Source: PubChem (National Center for Advancing Translational Sciences (NCATS))
RORgamma inh: blocks mouse ROR gamma transcriptional activity | P51450 | Potency, µM (series often up to 53.6 µM), most hits filed as inhibitors | 5.4% of 310,000 active | Drosophila S2 Gal4-RORgamma UAS-luciferase reporter, 20 h; also: nearly all actives have a fitted effect of over 60% in size
Target sequence (P51450 whole entry, looked up, the tested form may be a part): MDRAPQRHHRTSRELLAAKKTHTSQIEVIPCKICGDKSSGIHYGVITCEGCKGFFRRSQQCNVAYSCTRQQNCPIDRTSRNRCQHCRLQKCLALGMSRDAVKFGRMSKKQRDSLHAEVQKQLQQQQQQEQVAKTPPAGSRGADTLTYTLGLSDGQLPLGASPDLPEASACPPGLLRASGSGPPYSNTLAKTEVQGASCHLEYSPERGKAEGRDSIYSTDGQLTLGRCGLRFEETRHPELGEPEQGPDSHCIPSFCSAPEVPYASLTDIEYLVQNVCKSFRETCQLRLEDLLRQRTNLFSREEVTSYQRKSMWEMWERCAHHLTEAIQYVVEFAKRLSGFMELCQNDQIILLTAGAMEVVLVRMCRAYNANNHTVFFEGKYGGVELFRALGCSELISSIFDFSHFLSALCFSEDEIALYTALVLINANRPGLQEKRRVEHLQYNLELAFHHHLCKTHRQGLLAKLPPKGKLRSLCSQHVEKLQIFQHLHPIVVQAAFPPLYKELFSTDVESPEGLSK
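Read-out: Photinus luciferase luminescence; inhibitors lower reporter signal. Insect Schneider cells with Gal4-ROR gamma fusion under metallothionein promoter, UAS reporter; 700 uM final copper sulfate induction, 20 hr, ambient temperature.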
Tau FP inhib: inhibitors of human tau fibril formation; Potency, µM (top dose mostly 57.7 µM), hits mostly inhibitors; 0.39% of 280,000 active; K18 P301L tau heparin fibrillization, Alexa594 FP, 6 h; AID 1468; also: nearly all actives have a fitted effect of over 55% in size
Target sequence (P10636 561-689 P618L limits assumed): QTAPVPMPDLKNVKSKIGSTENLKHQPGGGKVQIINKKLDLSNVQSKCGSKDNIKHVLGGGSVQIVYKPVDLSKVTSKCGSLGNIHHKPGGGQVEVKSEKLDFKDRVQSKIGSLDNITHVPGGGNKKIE
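Steps: dispense K18 P301L tau (15 uM plus 0.24 uM Alexa 594 tracer, final) in pH 7 sodium acetate; add compound; add heparin (20 uM final); incubate 6 hr, 37 C; add ThT (30 uM final); after 1 hr ambient, read FP.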
Tau fluor cs: counter-screen for tau fibril formation inhibitors | tau K18 P301L Alexa594 fluorescence, heparin fibrillization | 0.93% of 280,000 active | Potency, µM (highest dose often 57.7 µM); also: nearly all actives have a fitted effect of over 55% in size
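Human tau K18 P301L (15 uM unlabeled, 0.24 uM Alexa 594-labeled) in 100 mM sodium acetate pH 7 with 20 uM heparin, 6 hr at 37 C. ThT 30 uM added, 1 hr ambient; Alexa 594 FP and total fluorescence read at 555/632 nm.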
VP16 counter: inhibits Gal4-VP16 luciferase reporter, ROR gamma counter-screen | Drosophila S2 Gal4-VP16 UAS-luciferase, luminescence, 20 h | 3.5% of 310,000 active | Potency, µM (doses to about 53.6 µM), most hits filed as inhibitors;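 also: Gal4-VP16 expression switched on by copper sulfate through the metallothionein promoter; nearly all actives have a fitted effect of over 50% in size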
Tau ThT inhib: inhibitors of human tau fibril formation, thioflavin T binding. P10636. recombinant tau K18 P301L, heparin-induced fibrillization, ThT fluorescence. Potency, µM (titrated, usually from 57.4 µM), usual class: inhibitors. 2.1% of 270,000 active. AID 1460; also: nearly all actives have a fitted effect of over 55% in size
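Fibril formation assay: tau K18 P301L at 15 uM with trace Alexa 594 label, heparin inducer 20 uM, pH 7 sodium acetate buffer, 37 C for 6 hr; endpoint ThT signal.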
Numbers stand for hits; [ ] = another dose, or the depositor's remark. Sampled rows, rich in hits. Any-hit rate of the full collection: about 7.3%. Calls follow the shape of the dose curve; as a rule, active = well fitted curve in the direction sought with a large enough effect; inconclusive = small, poorly fitted or top-dose-only effect, or another doubt; inactive = no such curve, though single readings can be large; an effect the other way counts as inactive or inconclusive.

For Cc1ccccc1C(=O)NNC(=O)/C=C\C(=O)O the results were RORgamma inh 3.5µM, Tau FP inhib inactive, Tau fluor cs inactive, VP16 counter inconclusive and Tau ThT inhib inactive.
Screening COc1cc(S(=O)(=O)NC2CCCCC2)c(C)cc1C returned RORgamma inh inactive, Tau FP inhib inactive, Tau fluor cs inactive, VP16 counter inactive and Tau ThT inhib inactive.
For Cc1ccnc(NC(=O)/C=C/c2ccccc2[N+](=O)[O-])c1 the results were RORgamma inh inactive, Tau FP inhib inactive, Tau fluor cs inactive, VP16 counter inactive and Tau ThT inhib inactive.
CC(C)CC(=O)Nc1nnc(S(=O)(=O)N2CCc3ccccc32)s1 was read as RORgamma inh inactive, Tau FP inhib inactive, Tau fluor cs inconclusive, VP16 counter inactive and Tau ThT inhib 2.2µM.
Cc1n[nH]c(=O)c2c(NC(=O)CSc3nc4ccccc4c(=O)n3CCCO)oc(C)c12 was read as RORgamma inh inactive and VP16 counter inactive.
Screening Cc1ccc(-n2c(=S)[nH]c3sc4c(c3c2=O)CCc2ccccc2-4)cc1 returned RORgamma inh 0.45µM, Tau FP inhib inactive, Tau fluor cs inactive, VP16 counter 0.63µM and Tau ThT inhib inconclusive.
For COc1ccc(-n2c(=S)[nH]c3cc(C(=O)N(C)Cc4ccccc4)ccc3c2=O)cc1 the results were RORgamma inh 7.94µM and VP16 counter inconclusive.
`COc1ccccc1N(CC(O)CN1CCOCC1)S(=O)(=O)c1ccccc1` (centres undefined) gave RORgamma inh inactive and VP16 counter inactive.
COc1ccc(CC(=O)Nc2ccc3nc(Nc4cccc(Cl)c4)cc(C)c3c2)cc1OC was read as Tau FP inhib inconclusive, Tau fluor cs 2.5µM[quencher] and Tau ThT inhib inconclusive.
For COc1ccccc1-c1cc(C(F)(F)F)nc(S(=O)(=O)CCCC(=O)Nc2cc(Br)ccc2O)n1 the results were Tau FP inhib inactive, Tau fluor cs inconclusive and Tau ThT inhib inactive.
`C/C(=N\NC(=O)c1ccncc1)c1cccc(NC(=O)c2ccc(C(C)(C)C)cc2)c1` gave RORgamma inh 4.5µM and VP16 counter 4µM.
CCC(=O)Nc1nnc(S(=O)(=O)N2CCc3ccccc32)s1 was read as RORgamma inh inactive, Tau FP inhib inactive, Tau fluor cs inactive, VP16 counter inactive and Tau ThT inhib 18µM.
For Cc1nn(C)cc1-c1n[nH]c(=S)n1-c1ccc(F)cc1 the results were RORgamma inh inconclusive, Tau FP inhib inactive, Tau fluor cs inactive, VP16 counter inactive and Tau ThT inhib inactive.
For Nc1nc(N)c(S(=O)(=O)c2ccccc2)c(Nc2ccccc2)n1 the results were Tau FP inhib inconclusive, Tau fluor cs inactive and Tau ThT inhib inactive.
CCOC(=O)N1CCN(Cc2ccc(O)c3ncccc23)CC1 was read as RORgamma inh 2.51µM, Tau FP inhib inactive, Tau fluor cs inactive, VP16 counter 5.01µM and Tau ThT inhib inconclusive.
For C=CCNC1=C(Cl)C(=O)c2ccccc2C1=O the results were RORgamma inh 12.6µM, Tau FP inhib inactive, Tau fluor cs inactive, VP16 counter inconclusive and Tau ThT inhib inactive.
For CCN(CC)c1ccc(N=Nc2nn(C)c(C)c2[N+](=O)[O-])cc1 the results were RORgamma inh 5µM, Tau FP inhib inactive, Tau fluor cs inconclusive, VP16 counter inconclusive and Tau ThT inhib 16µM.
For CCn1cc(/C=C(\NC(=O)c2ccccc2Cl)C(=O)NCCN2CCOCC2)c2ccccc21 the results were RORgamma inh inactive and VP16 counter inactive.
Screening Cc1c(CCC(=O)O)c(=O)oc2cc3oc4c(c3cc12)CCCC4 returned RORgamma inh inconclusive, Tau FP inhib inactive, Tau fluor cs inactive and VP16 counter inconclusive.
Screening O=C(N/N=C/c1cn(-c2ccccc2)nc1-c1ccccc1)c1ccco1 returned RORgamma inh 6.3µM, Tau FP inhib inactive, Tau fluor cs inconclusive, VP16 counter 10µM and Tau ThT inhib inactive.
Screening Cc1ccccc1OCc1nnc(SCc2cc(=O)c3cc(F)ccc3[nH]2)n1C returned Tau FP inhib inactive, Tau fluor cs inactive and Tau ThT inhib inactive.
For CCOC(=O)c1c(N)sc(C(O)(C(F)(F)F)C(F)(F)F)c1-c1ccc(Cl)cc1 the results were RORgamma inh inconclusive, Tau FP inhib inactive, Tau fluor cs 25µM[quencher], VP16 counter inconclusive and Tau ThT inhib inconclusive.
Screening CN(c1ccccc1)C(CNS(=O)(=O)c1ccccc1)c1ccccc1 (centres undefined) returned Tau FP inhib inactive, Tau fluor cs inconclusive and Tau ThT inhib inactive.
O=C(O)c1c2c(nc3ccccc13)/C(=C/c1ccc(O)cc1)CC2 was read as RORgamma inh 7.9µM, Tau FP inhib inactive, Tau fluor cs inactive, VP16 counter 13µM and Tau ThT inhib inactive.
For CCCC(=O)N1CCN(c2ccc(NC(=O)c3ccc(OCC)c([N+](=O)[O-])c3)cc2)CC1 the results were RORgamma inh inactive, Tau FP inhib inactive, Tau fluor cs inactive, VP16 counter inactive and Tau ThT inhib inconclusive.
Cc1sc2ncnc(N3CCN(CCOc4ccc(Cl)cc4)CC3)c2c1C was read as RORgamma inh inconclusive, Tau FP inhib inactive, Tau fluor cs inactive, VP16 counter 3.55µM and Tau ThT inhib inconclusive.
C=CCn1c(=S)[nH]c2ccccc2c1=O was read as RORgamma inh 5.6µM, Tau FP inhib inactive, Tau fluor cs inactive, VP16 counter 4.5µM and Tau ThT inhib inactive.
For Cc1ccc(N=Cc2nc(-c3ccc(C)cc3)oc2O)cc1 the results were RORgamma inh inactive, Tau FP inhib inactive, Tau fluor cs inactive, VP16 counter inactive and Tau ThT inhib inconclusive.
`C/C(=N\S(=O)(=O)c1ccc(C)cc1)NC(=S)Nc1ccccc1` gave RORgamma inh 11µM, Tau FP inhib inactive, Tau fluor cs inactive, VP16 counter inactive and Tau ThT inhib inactive.
For CCN1C(=O)/C(=C2/C=Cc3ccccc3N2CC)SC1=S the results were RORgamma inh inactive, Tau FP inhib inactive, Tau fluor cs inconclusive, VP16 counter inactive and Tau ThT inhib 13µM.
Screening CC(=O)N1CCCc2cc(S(=O)(=O)N3CCCC(C(=O)Nc4cccc(C)c4)C3)ccc21 (centres undefined) returned RORgamma inh inactive and VP16 counter inactive.
For CC(=O)c1cccc(NS(=O)(=O)c2cc(-c3onc(C)c3C)ccc2C)c1 the results were Tau FP inhib inactive, Tau fluor cs inconclusive and Tau ThT inhib inactive.
CC(C)(C)OC(=O)N1CCC(c2nnc(SCc3ccccc3F)o2)CC1 was read as Tau FP inhib inactive, Tau fluor cs inactive and Tau ThT inhib inconclusive.
Screening O=C(N/N=C/c1ccc(O)c(O)c1)c1ccc(CSc2cccc3cccnc23)cc1 returned RORgamma inh inactive, Tau FP inhib inactive, Tau fluor cs 22µM[quencher], VP16 counter inactive and Tau ThT inhib inconclusive.
Screening Cc1noc(NS(=O)(=O)c2ccc(N/C=C/C(=O)c3ccc(F)cc3)cc2)c1C returned RORgamma inh inactive, Tau FP inhib inactive, Tau fluor cs inactive, VP16 counter inactive and Tau ThT inhib inconclusive.
`FC(F)Sc1ccc(N=C2NN=C(c3ccc4c(c3)OCCO4)CS2)cc1` gave RORgamma inh inactive, Tau FP inhib inactive, Tau fluor cs inconclusive, VP16 counter inactive and Tau ThT inhib inconclusive.
CCN(CC)C(=O)c1sc(NC(=O)Cc2ccccc2)c(C#N)c1C was read as RORgamma inh 6.3µM, Tau FP inhib inactive, Tau fluor cs inactive, VP16 counter inactive and Tau ThT inhib inactive.
Nc1[nH]n2c(=O)cc(-c3ccccc3)nc2c1N=Nc1ccccc1 was read as RORgamma inh inactive, Tau FP inhib inactive, Tau fluor cs inconclusive, VP16 counter inactive and Tau ThT inhib 5µM.
